# Measurements taken from PubChem BioAssay AID602313 (National Center for Advancing Translational Sciences (NCATS), 2012).
# Among all 390,000 compounds or so, about 760 (0.19%) were called active. Not shown: some 3% with an inconclusive outcome. Calls come from the whole dose curve; as a rule, active = well fitted inhibition curve with a large enough effect; inconclusive = small, poorly fitted or top-dose-only effect; inactive = flat fitted curve, though single readings scatter. Shown is part of a subset that was picked to be rich in actives. A call without a number means that no potency is given here.
# Assay: qHTS for Inhibitors of Vif-A3F Interactions: qHTS; note: nearly all actives have a fitted effect of over 65% in size
# Conditions: HeLa A3F-eYFP + Vif (tagged APOBEC3F with the HIV-1 protein that degrades it), YFP fluorescence increase; series mostly up to 46.1 µM
# Source text: The recent discovery and characterization of host restriction factors, which provide a potent defense to invading retroviruses, has provided new targets for antiviral drug development. APOBEC3G (A3G) and APOBEC3F (A3F) are potent cytidine deaminases that block HIV-1 replication; HIV-1 expresses the Vif protein, which counteracts A3G and A3F by binding to them and inducing their proteasomal degradation. The Vif-A3G and Vif-A3F interactions provide two potential targets for development of small molecules which can interfere with the ability of Vif to degrade A3G or A3F. […] To identify inhibitors that can interfere with Vif mediated degradation of A3G and A3F, we have developed Hela cell lines that stably express A3G or A3F tagged with eYFP at the C-terminal end (A3G-eYFP or A3F-eYFP, respectively) and Vif. In the absence of an inhibitor, Vif induces degradation of A3G-eYFP and A3F-eYFP, and the cells are not fluorescent. In the presence of an inhibitor, it is expected that Vif will be unable to degrade A3G-eYFP and/or A3F-eYFP, resulting in an increase in yellow fluorescence. In this assays Vif A3F was screened against the Molecular Library Small Molecule Repository (MLSMR). NIH Chemical Genomics Center [NCGC] NIH Molecular Libraries Probe Centers Network [MLPCN] MLPCN Grant: MH093245 Assay Submitter (PI): Vinay Pathak, National Cancer Institute
# 5 uL of 700 cells/well of A3F-YFP cells are dispensed into black, clear bottom plates. The plates are incubated overnight at 37 deg C. 23 nL of compounds are added by pintool. The plates are incubated overnight at 37 deg C and then read on the TTP Acumen (Ex 488/ Em 500-530).
# Potency is the fitted concentration of half-maximal effect.
row,SMILES,Potency
1,COC(=O)C1=C(c2cc3ccccc3o2)C[C@@H]2CC[C@H]1N2C(=O)NC1CCCCC1,inactive
2,O=c1c2ccccc2nc(/C=C/c2ccc(F)cc2)n1-c1ccccc1O,22.4 µM (active)
3,COc1cc(Cn2c(N)c(C(=O)NCc3ccco3)c3nc4ccccc4nc32)cc(OC)c1OC,inactive
4,CCCn1c(C(=O)c2ccccc2OC)nc2ccccc21,inactive
5,CC1=CC(=Cc2sc3ccccc3[n+]2C)C=C(C)O1,5.01 µM (active)
6,CC(C)(C)c1ccc(OC(=O)N2CCCCC2)cc1,inactive
7,COC(=O)C1=C(c2ccc(Cl)c(C(F)(F)F)c2)C[C@@H]2CC[C@H]1N2C(=O)NC(C)C,inactive
8,CCOc1ccc(CNC(=O)c2cccc(Nc3nc4ccccc4n4nnnc34)c2)cc1OC,12.6 µM (active)
9,O=C(N/N=C/c1c(O)n(Cc2ccccc2)c(=O)[nH]c1=O)c1ccccc1,inactive
10,C=C(C)C1(CCCC)C(=O)NC(=S)NC1=O,inactive
11,CC/C(=N\NC(=O)c1ccccc1O)c1c(O)n(Cc2ccccc2)c(=O)[nH]c1=O,11.2 µM (active)
12,O=c1c2ccccc2[nH]c(=S)n1-c1cccc(Cl)c1,inactive
13,CNP1(NC)=Nc2nn(-c3ccccc3)c(N)c2C(c2ccccc2)=N1,inactive
14,CC(=CCOc1ccc2ccc(=O)oc2c1)C1=CC(=O)C(C)(C)O1,inactive
15,O=c1c2ccccc2nc(/C=C/c2ccco2)n1-c1ccccc1O,inactive
16,CCC(=NCc1ccco1)c1c(O)n(Cc2ccccc2)c(=O)[nH]c1=O,inactive
17,Cn1cc(/C=C/c2nc3ccccc3c(=O)n2-c2ccccc2)c2ccccc21,inactive
18,CCC(C)(O)C(=O)OC1C(=O)OC2CC3C(C)=CC(=O)C(O)C3(C)C3C4(O)OCC23C1C(C)C4O (stereo not given),inactive
19,COC(=O)C1=C(c2cc3ccccc3s2)C[C@@H]2CC[C@H]1N2C(=O)NCc1cccc2ccccc12,inactive
20,Cc1ccc2c(c1)=C/C(=C\c1c(O)[nH]c(=O)[nH]c1=O)C(=O)N=2,inactive
